Each structure is given as a SMILES string. Among all 110,000 compounds or so, about 80 (0.07%) were called active. The sample holds actives, similar compounds and a random draw of the others, so the mix is not that of the screen.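 How the source made its calls: active means inhibition above the mean of the plate negative controls plus 5 SD (cut at about 13% in these data); inactive means the rest.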

This note sets out measurements from PubChem BioAssay AID1029 (Sanford-Burnham Center for Chemical Genomics, 2008).

The nature of this assay: inhibitors of macrophage phagocytosis, primary screen, imaging, J774A.1 cells, IgG beads (AID 1029).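 Further: phagocytic index as fraction of beads internalized from green versus red external bead signal; plate controls were DMSO negative control for no effect and cytochalasin-D positive control for full effect.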 The settings on record: J774A.1 macrophage IgG-bead phagocytosis, at 5 µM, stronger effect = higher value.
With `NS(=O)(=O)c1ccc(N=Cc2ccc(Br)s2)cc1`, the inhibition was -3.71% (inactive).

Consider `COC(C(=O)Nc1ccc(C(C)=O)cc1)c1ccccc1` (stereo unspecified), for which the inhibition is -7.11% (inactive).

On to `COc1ccc(NC(C(=O)Nc2cccc(C(C)=O)c2)c2ccccc2)cc1` (stereo unspecified), for which the inhibition is -15.7% (inactive).

On to `COCCNc1nc(N)c([N+](=O)[O-])c(NCCO)n1`, for which the inhibition was -3.97% (inactive).

On to `COc1cc(/C=N/O)ccc1OCc1ccc([N+](=O)[O-])cc1`, for which the inhibition was 0.55% (inactive).

For the molecule `CCc1ccc(C2C(C#N)=C(N)N(N(C)C)C3=C2C(=O)CCC3)s1` (stereo unspecified), the inhibition was -3.98% (inactive).

Regarding `CCN(CC)CCNCc1ccc(OCc2ccc(Cl)nc2)c(OC)c1`, the inhibition is -2.95% (inactive).

Take `O=C(c1cncc(Br)c1)N1CCN(c2ccc([N+](=O)[O-])cc2)CC1`: the inhibition was 1% (inactive).

Regarding `COc1ccccc1-c1nnc(NC(=O)c2ccc3ncsc3c2)o1`, the inhibition is -6.06% (inactive).

Consider `COc1ccc([C@H]2[C@H](C(C)=O)N3N=Cc4ccccc4C3C23C(=O)OC(C)(C)OC3=O)cc1` (stereo partly specified), for which the inhibition is 5.33% (inactive).

For the molecule `COc1ccc(-c2csc3ncnc(Oc4ccc5c(C)cc(=O)oc5c4)c23)cc1`, the inhibition was -2.34% (inactive).

With `Cc1ccc(SCCC(=O)NC(C(C)C)C(C)C)cc1`, the inhibition was -6.42% (inactive).

For the molecule `CC(=O)NC(Cc1ccccc1)C(=O)NC1CCN(c2ncccc2[N+](=O)[O-])CC1` (stereo unspecified), the inhibition is 1.47% (inactive).

For the molecule `CC(C)(C)C(=O)NC(NC(=S)Nc1ccc(S(N)(=O)=O)cc1)C(Cl)(Cl)Cl` (stereo unspecified), the inhibition is -10.5% (inactive).

Take `Cc1nnc(SCc2cc(=O)[nH]c(N3CCN(Cc4ccccc4)CC3)n2)s1`: the inhibition was 55.5% (active).

Regarding `O=C(O)c1cccc(N2C(=O)Nc3ccccc3N2O)c1`, the inhibition was -9.86% (inactive).

For `Cc1ccccc1Cn1nc(C)c(NC(=O)C(F)(F)F)c1C`, the inhibition is -2.43% (inactive).

As to `CCC1CCCCN1C(=S)Nc1ccc(C(C)=O)cc1` (stereo unspecified), the inhibition is -9.4% (inactive).

On to `O=C(NN1C(=O)C2C3C=CC(O3)C2C1=O)c1ccncc1` (stereo unspecified), for which the inhibition is -4.03% (inactive).

Turning to `O=C(CN1CCSCC1)N/N=C/c1ccc(F)cc1`, the inhibition was -0.8% (inactive).

In the case of `Cc1ccc2c(c1)C1CN(C)CCC1N2C(=O)c1ccccc1NS(=O)(=O)c1ccc(F)cc1C` (stereo unspecified), the inhibition was -3.92% (inactive).

On to `O=c1cc(CSc2ccccn2)nc(N2CCN(c3ccccc3)CC2)[nH]1`, for which the inhibition was -1.3% (inactive).

In the case of `COc1ccc2nc(Nc3nc(-c4cc5ccccc5oc4=O)cs3)sc2c1`, the inhibition is 0.77% (inactive).

As to `CCOc1ccc(C(=O)NC(=S)Nc2ccc(NC(=O)C(C)C)cc2)cc1[N+](=O)[O-]`, the inhibition is -0.7% (inactive).

Turning to `Cc1ccc(NC(=O)COC(=O)CCc2nc3ccccc3n2-c2ccccc2)c(C)c1`, the inhibition was -9.97% (inactive).

For `CCCCOc1ccc(NC(=O)[C@@H]2CCCN2C(=O)C2CCN(S(=O)(=O)c3ccc(C)cc3)CC2)cc1`, the inhibition is -3.36% (inactive).

Turning to `COc1ccc(NC(=S)NCc2cccs2)c(OC)c1`, the inhibition was 0.55% (inactive).

Turning to `Cc1ccc(C2=NN(C(=O)CSc3nc(N)cc(N)n3)C(c3ccco3)C2)cc1` (stereo unspecified), the inhibition is -1.98% (inactive).

As to `Cc1ccnc(NC(=O)Cn2ccc([N+](=O)[O-])n2)c1`, the inhibition is -6.53% (inactive).

With `Cc1ccccc1C1=NC(C(F)(F)F)(C(F)(F)F)c2c(n(-c3ccc(F)cc3)c(=O)[nH]c2=O)N1`, the inhibition is -2.94% (inactive).

With `N=c1n(CCc2ccccc2)c2ccccc2n1Cc1ccccc1F`, the inhibition is -1.86% (inactive).

With `O=C(CNS(=O)(=O)c1ccccc1)NCC(=O)OCc1ccccc1F`, the inhibition was -3.58% (inactive).

In the case of `COc1ccc(C(=O)COC(=O)c2ccc3ccccc3n2)cc1`, the inhibition is -5.54% (inactive).

Take `COc1ccc(S(=O)(=O)NC(C)C)cc1C(=O)NC1CCCCC1`: the inhibition is -3.85% (inactive).

With `CCOc1ccc2nc(NC(=O)c3cc([N+](=O)[O-])ccc3N3CCOCC3)sc2c1`, the inhibition is 3.64% (inactive).

On to `Cc1nn(Cc2ccc(F)cc2)c(C)c1NC(=O)c1cccnc1Cl`, for which the inhibition is -2.17% (inactive).

With `COc1ccc(/C(C)=N/NC(=O)CCC(=O)Nc2ccc(Cl)cc2Cl)c(OC)c1`, the inhibition was 0.09% (inactive).

Take `S=C(NCC1COc2ccccc2O1)Nc1ccc(Br)cc1` (stereo unspecified): the inhibition was -5.67% (inactive).

For the molecule `Cc1scc(C(=O)NNC(=S)NCc2ccccc2)c1C`, the inhibition was -4.2% (inactive).

`Nc1nc(NC(=O)/C=C/c2ccccc2)nn1-c1ccccc1`: the inhibition was -0.41% (inactive).

In the case of `CC(C)(C)C(=O)N1CCC[C@@]1(CO)C(=O)O`, the inhibition is 0.17% (inactive).

In the case of `O=C(N/N=C/c1ccc(Br)o1)c1cncc(Br)c1`, the inhibition was -4.83% (inactive).

Turning to `Cc1cc(C(=O)NNC(=S)NC(C)c2ccccc2)cs1` (stereo unspecified), the inhibition was -2.01% (inactive).

For `Cc1cccc(-c2nc3ccccc3c(=O)n2NC(=O)Cc2ccc(Cl)cc2)c1`, the inhibition is -9.34% (inactive).

Regarding `O=C(Nc1ccccc1Cc1ccccc1)c1ccc2c(c1)SC1=NS(=O)(=O)CCN12`, the inhibition is -3.83% (inactive).

On to `O=C(/C=C/c1cnc2ccccc2n1)NC1CCCCCC1`, for which the inhibition was -9.71% (inactive).

Take `CCOC(=O)C1=C(C)NC(=S)NC1c1cccs1` (stereo unspecified): the inhibition was -4.52% (inactive).

Take `O=C(NNC(=O)c1cc2c(s1)CCCC2)c1ccccc1`: the inhibition was -4.32% (inactive).

For `Cc1ccc(CN2C(=O)N/C(=C/c3cc(C)n(-c4ccccn4)c3C)C2=O)cc1`, the inhibition is -12.6% (inactive).

Consider `O=C(NC(=O)N1CCOCC1)c1ccccc1`, for which the inhibition was -2.51% (inactive).

As for `O=C(/C=C\c1ccc2c(c1)OCO2)NC1(C(=O)Nc2ccc3c(c2)OCCO3)CCCCC1`, the inhibition was -2.27% (inactive).

Consider `Cc1ccc(C(=O)/C=C/Nc2ccc(S(=O)(=O)Nc3onc(C)c3C)cc2)cc1`, for which the inhibition is 4.08% (inactive).

With `C/C(=N\NC(=O)c1ccc(CSc2nc(C)cc(C)n2)cc1)C1CCCCC1`, the inhibition was -4.86% (inactive).

In the case of `O=C1CCCC(O)=C1N=Nc1ccc2ncsc2c1`, the inhibition was 105% [artifact] (active).

In the case of `CCC1C=C(c2ccccc2)C=CN=C1N(CC)CC` (stereo unspecified), the inhibition was -1.57% (inactive).

With `Cc1cccc(C)c1NC(=O)CSc1ccc([N+](=O)[O-])cn1`, the inhibition is -2.92% (inactive).

On to `CC1CCCCN1S(=O)(=O)c1ccc(S(=O)(=O)N(CC(=O)Nc2ccccc2)Cc2cccs2)cc1` (stereo unspecified), for which the inhibition was -1.49% (inactive).

In the case of `Cc1ccc(S(=O)(=O)N(Cc2ccc(Cl)cc2)c2ccccc2C(=O)NCc2cccnc2)cc1`, the inhibition was -8.82% (inactive).

For `CCOC(=O)/C(=N\Nc1cc(Cl)ccc1Cl)N1CCN(C)CC1`, the inhibition was -4.83% (inactive).

As for `O=C(Cn1cc(C(F)(F)F)ccc1=O)N/N=C/c1ccc(Cl)cc1Cl`, the inhibition was -1.82% (inactive).

As to `COc1cccc(NC(=S)NCc2ccco2)c1`, the inhibition is -4.01% (inactive).

Consider `COc1ccc(/C=N/NC(=O)c2ccc(Cl)cc2)cc1COC(C)=O`, for which the inhibition was -2.06% (inactive).

In the case of `CC(OC(=O)c1ccccc1N1C(=O)C2C3CCC(C3)C2C1=O)C(=O)c1ccccc1` (stereo unspecified), the inhibition is -1.86% (inactive).

Consider `O=C(/C=C/c1cccc([N+](=O)[O-])c1)NCCSCc1ccco1`, for which the inhibition is 6.74% (inactive).

For `O=C(CN1C(=O)/C(=C\c2ccccc2F)SC1=S)Nc1nc2ccccc2s1`, the inhibition is -11.3% (inactive).

With `CCNS(=O)(=O)c1ccc(NC(=O)c2cncc(Br)c2)cc1`, the inhibition was -7.43% (inactive).

As for `Cc1ccc(C(=O)NC(C)c2ccccc2)cc1Br` (stereo unspecified), the inhibition was -1.23% (inactive).

In the case of `COc1ccc(C/C(C)=N/NC(=O)c2cc(C)oc2C)cc1`, the inhibition is -3.05% (inactive).

On to `CCc1c(C)nc(N2CCN(Cc3ccccc3)CC2)[nH]c1=O`, for which the inhibition was -1.2% (inactive).

`O=C(N/N=C/c1ccc2c(c1)OCO2)c1ccc(Cn2cc([N+](=O)[O-])cn2)o1`: the inhibition was -3.46% (inactive).

Take `COc1ccccc1OCc1ccc(C(=O)N2CCN(C)CC2)o1`: the inhibition was 0.11% (inactive).

Turning to `NC(=O)Nc1ccccc1C(=O)NCCc1ccccc1`, the inhibition was 2.64% (inactive).

`CCCCCC(=O)Nc1ccc(S(=O)(=O)Nc2ccc(Cl)nn2)cc1`: the inhibition was -11.6% (inactive).

Turning to `COc1cc2c(cc1/C=C1/NC(=O)N(c3ccccc3)C1=O)OCO2`, the inhibition is -3.27% (inactive).

As to `CCOc1ccc(Oc2nc(C)cc(OC)n2)nn1`, the inhibition was -0.15% (inactive).

In the case of `O=C(c1cccs1)n1nc(NCc2ccccc2)nc1NCc1ccccc1`, the inhibition is -7.68% (inactive).

With `Cc1ccc(Sc2ccncc2S(N)(=O)=O)cc1`, the inhibition was -3.16% (inactive).

For `Cn1cnc(C(F)(F)F)c1-c1ccc([N+](=O)[O-])cc1`, the inhibition was -12.1% (inactive).

On to `CC(C)C(=O)Nc1ccc(C(=O)NNC(=O)c2cccs2)cc1`, for which the inhibition is -0.44% (inactive).

Consider `COc1ccc(C(=O)CSc2nnc(NC(=O)C3CC(=O)N(c4cccc(OC)c4)C3)s2)cc1` (stereo unspecified), for which the inhibition was 6.45% (inactive).

`Cc1ccccc1N(C(=O)Cc1cccs1)C(C(=O)NC1CCCCC1)c1cn(C)nc1C` (stereo unspecified): the inhibition is -10.4% (inactive).

Regarding `O=C(/C=C/NCc1ccc(F)cc1)c1ccccc1`, the inhibition was -1.23% (inactive).

For the molecule `CC(CC(=O)N1CCN(c2ccccc2)CC1)c1ccccc1` (stereo unspecified), the inhibition is -3.13% (inactive).

As for `c1ccc(-c2cc3c(NCC4COc5ccccc5O4)ncnc3s2)cc1` (stereo unspecified), the inhibition is -5.69% (inactive).

For the molecule `CCC(NC(=O)c1ccccc1NC(=O)c1ccccc1)C(=O)NNC(=O)CSc1nc2ccccc2o1` (stereo unspecified), the inhibition is -1.59% (inactive).

`CCCNC(=O)NC(=O)COC(=O)CC(NC(N)=O)c1ccc(Cl)cc1` (stereo unspecified): the inhibition was -1.97% (inactive).

What is called inhibition is the relative decrease from the control value, in per cent.
